Results filed as inconclusive are left out. Where a call stands in place of a potency, no number is given. Active and inactive are the calls of the source. Calls come from the whole dose curve; as a rule, active = well fitted inhibition curve with a large enough effect; inconclusive = small, poorly fitted or top-dose-only effect; inactive = no such curve, though single readings can be large or run the other way. Where a SMILES comes first, the peptide text is derived from it. Bridges are numbered along the chain shown (N, C = ends). [ ]: non-standard residue; d: D form. NMeY = CN[CH](Cc1ccc(O)cc1)C(=O)O
The compounds below were run on Zika virus NS2B-NS3 protease (unlinked complex) (assay: Primary screen GU Rhodamine qHTS for Zika virus inhibitors: Unlinked NS2B-NS3 protease assay (AID 1347159; note: nearly all actives have a fitted effect of over 60% in size)). Settings: Recombinant ZIKV NS2B-NS3 protease, Rhodamine110 substrate fluorescence; series mostly up to 107 µM.
Summary of the method: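 In dose–response format, inhibition of unlinked protease (25 nM) was measured with 1.5 microM bis-peptide Rhodamine110 substrate. Aprotinin served as the intraplate control.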
Potency is the fitted concentration of half-maximal effect.

| SMILES | Potency |
| --- | --- |
| CN(C)C1CCN(C(=O)c2ccc(NC(=O)Nc3ccc(-c4nc(N5CCOCC5)nc(N5CCOCC5)n4)cc3)cc2)CC1 | inactive |
| CNC(=O)c1cccc(-c2ccc3c(N4CCOC[C@@H]4C)nc(N4CCOC[C@@H]4C)nc3n2)c1 | inactive |
| Nc1nc2c(c(N3CCNCC3)n1)CCC1=C2[C@@H]2CCCC[C@@H]2O1 | inactive |
| C=C[C@H]1[C@H](O[C@@H]2O[C@H](CO)[C@@H](O)[C@H](O)[C@H]2O)OC=C(C(=O)OC)[C@H]1CCOC(=O)c1cc(O)c(O)c(O)c1 | 15.8 µM (active) |
| COC(=O)[C@@H](O)[C@H]1[C@@]2(C)CC3(O)[C@@H](C(=O)[C@H]2O)[C@]24O[C@]25CC(=O)O[C@@H](c2ccoc2)[C@]5(C)CCC4[C@]13C (some centres undefined) | inactive |
| CCCCc1ccc(C(=O)Nc2cc(-c3ccc(Cl)cc3)nn2-c2ccc(Cl)cc2)cc1 | 39.8 µM (active) |
| OC[C@H]1O[C@@H](Oc2cc(O)c3c(c2)O[C@@H](c2ccc(O)cc2)[C@H](O)C3)[C@H](O)[C@@H](O)[C@@H]1O | inactive |
| C/C(=C\CCC(C)CCO)C(=O)OC1(C)CCC2C(C(=O)O)=COC(OC3OC(CO)C(O)C(O)C3O)C21 (centres undefined) | inactive |
| CC(C)(C(=O)NCC(F)(F)C(F)(F)F)C(=O)NC1C(=O)Nc2ccccc2-c2ccccc21 (centres undefined) | inactive |
| Cn1cc(-c2ccc3nnc(Sc4ccc5nn(C)cc5c4)n3n2)cn1 | inactive |
| CS(=O)(=O)N(CC(=O)NCC1CC1)c1cc(C(F)(F)F)ccc1Cl | inactive |
| Nc1ncnc2c([C@@H]3N[C@H](CO)[C@@H](O)[C@H]3O)c[nH]c12 | inactive |
| CCC(C)C1NC(=O)C2CCCN2C(=O)C(NC(C)=O)C(C)OC(=O)C(Cc2ccc(OC)cc2)N(C)C(=O)C2CCCN2C(=O)C(C(C)C)NC1=O (centres undefined) (Ac-TPIVP[NMeY](Me); ester 1-C; configuration not given here) | inactive |
| CC1OC(OCC2OC(OC3CCC4(C)C(CCC5(C)C4CC=C4C6CC(C)(C)CCC6(C(=O)OC6OC(CO)C(O)C(O)C6O)CCC45C)C3(C)CO)C(O)C(O)C2O)C(O)C(O)C1O (centres undefined) | inactive |
| CC1=CC2/C=C(\C)CC[C@@H](O)[C@@H](O)[C@@H]3O[C@@H]3C(=O)[C@]23C(=O)N[C@@H](CC(C)C)[C@@H]3[C@@H]1C (some centres undefined) | inactive |
| COC(=O)CCC(=O)OC[C@]1(C)CCC[C@@]2(C)C3CC[C@]4(C)C=CC3(CCC12)C4 (some centres undefined) | inactive |
| C=C1C[C@]23C[C@H]1CC[C@H]2[C@@]1(C)CCC[C@@]2(C)C(=O)O[C@@H]([C@@H]3O)[C@@H]12 | inactive |
| C=C1C(OC2OCC(O)C(O)C2O)CC2C(C)(C)C(O)CCC2(C)C1CC/C(C)=C\CO (centres undefined) | inactive |
| Cn1c2ccc(F)cc2c2c(C(=O)N3CCCC3)cn(-c3ccccc3)c(=O)c21 | inactive |
| CC(=O)OC1C(=O)C2(C)C(O)CC3OCC3(OC(C)=O)C2C(OC(=O)c2ccccc2)C2(O)CC(OC(=O)C(O)C(NC(=O)c3ccccc3)c3ccccc3)C(C)=C1C2(C)C (centres undefined) | inactive |

These compounds were tested on Zika virus NS2B-NS3 protease (linked construct) (assay: Primary screen NINDS Rhodamine qHTS for Zika virus inhibitors (AID 1347160; note: nearly all actives have a fitted effect of over 55% in size)). Settings: purified NS2B-NS3 protease, Rhodamine110 substrate fluorescence; series mostly up to 57.1 µM.
Summary of the method: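 Each compound, titrated, sat 15 min with 25 nM linked protease before 1.5 microM Rhodamine110 substrate went in. Fluorescence gain over the next 15 min, in pH 8.0 Tris with Tween 20, gave Hill-fitted curves.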

| SMILES | Potency |
| --- | --- |
| CN(C)C1CCN(C(=O)c2ccc(NC(=O)Nc3ccc(-c4nc(N5CCOCC5)nc(N5CCOCC5)n4)cc3)cc2)CC1 | inactive |
| C/C1=C\CCC2=C[C@@H](OC2=O)c2c(C)coc2C1 | inactive |
| CNC(=O)c1cccc(-c2ccc3c(N4CCOC[C@@H]4C)nc(N4CCOC[C@@H]4C)nc3n2)c1 | inactive |
| Cc1csc(NC(=O)c2ccc(COc3cccc(Cl)c3)o2)n1 | inactive |
| Cc1ccc(S(=O)(=O)Nc2ccccc2N2CCCCC2)s1 | inactive |
| Nc1nc2c(c(N3CCNCC3)n1)CCC1=C2[C@@H]2CCCC[C@@H]2O1 | inactive |
| CC(C)=CCC[C@](C)(O)[C@H]1CC[C@]2(C)[C@@H]1[C@H](O)CC1[C@@]3(C)CC[C@H](O)C(C)(C)[C@@H]3[C@@H](O[C@@H]3O[C@H](CO)[C@@H](O)[C@H](O)[C@H]3O[C@@H]3O[C@H](CO)[C@@H](O)[C@H](O)[C@H]3O)C[C@]12C (some centres undefined) | inactive |
| C=C[C@H]1[C@H](O[C@@H]2O[C@H](CO)[C@@H](O)[C@H](O)[C@H]2O)OC=C(C(=O)OC)[C@H]1CCOC(=O)c1cc(O)c(O)c(O)c1 | 8.91 µM (active) |
| COC(=O)[C@@H](O)[C@H]1[C@@]2(C)CC3(O)[C@@H](C(=O)[C@H]2O)[C@]24O[C@]25CC(=O)O[C@@H](c2ccoc2)[C@]5(C)CCC4[C@]13C (some centres undefined) | inactive |
| CCCCc1ccc(C(=O)Nc2cc(-c3ccc(Cl)cc3)nn2-c2ccc(Cl)cc2)cc1 | inactive |
| OC[C@H]1O[C@@H](Oc2cc(O)c3c(c2)O[C@@H](c2ccc(O)cc2)[C@H](O)C3)[C@H](O)[C@@H](O)[C@@H]1O | inactive |
| CC1(C)CCC[C@@]2(C)C1[C@H](OC(=O)/C=C/C=C/C(=O)O)C=C1COC(=O)[C@@]12O (some centres undefined) | inactive |
| C/C(=C\CCC(C)CCO)C(=O)OC1(C)CCC2C(C(=O)O)=COC(OC3OC(CO)C(O)C(O)C3O)C21 (centres undefined) | inactive |
| CC(C)(C(=O)NCC(F)(F)C(F)(F)F)C(=O)NC1C(=O)Nc2ccccc2-c2ccccc21 (centres undefined) | inactive |
| Cn1cc(-c2ccc3nnc(Sc4ccc5nn(C)cc5c4)n3n2)cn1 | inactive |
| CS(=O)(=O)N(CC(=O)NCC1CC1)c1cc(C(F)(F)F)ccc1Cl | inactive |
| C=C1C[C@]23C[C@H]1CC[C@H]2[C@]1(C)CCC[C@@](C)(C(=O)O)[C@H]1[C@@H]3C(=O)O | inactive |
| Nc1ncnc2c([C@@H]3N[C@H](CO)[C@@H](O)[C@H]3O)c[nH]c12 | inactive |
| CC1CC(O)/C=C/C(O)C(O)CC(=O)Cc2c(Cl)c(O)cc(O)c2C(=O)O1 (centres undefined) | inactive |
| CC(C)c1ccc2c(c1)C(=O)CC1[C@@](C)(C(=O)O)CCC[C@]21C (some centres undefined) | inactive |

| SMILES | Potency |
| --- | --- |
| CCC(C)C1NC(=O)C2CCCN2C(=O)C(NC(C)=O)C(C)OC(=O)C(Cc2ccc(OC)cc2)N(C)C(=O)C2CCCN2C(=O)C(C(C)C)NC1=O (centres undefined) (Ac-TPIVP[NMeY](Me); ester 1-C; configuration not given here) | inactive |
| CCNC(=O)Nc1ccc(-c2nc3c(c(N4CCOC[C@@H]4C)n2)CCN(c2ncccn2)C3)cc1 | inactive |
| O=C(O)COCCN1CCN([C@H](c2ccccc2)c2ccc(Cl)cc2)CC1 | inactive |
| CC[C@]1(O)CC2CN(CCc3c([nH]c4ccccc34)[C@@](C(=O)OC)(c3cc4c(cc3OC)N(C=O)[C@H]3[C@@](O)(C(=O)OC)[C@H](OC(C)=O)[C@]5(CC)C=CCN6CC[C@]43[C@@H]65)C2)C1 (some centres undefined) | inactive |
| CN(c1ccccc1CNc1nc(Nc2ccc3c(c2)CC(=O)N3)ncc1C(F)(F)F)S(C)(=O)=O | inactive |
| CC1OC(OCC2OC(OC3CCC4(C)C(CCC5(C)C4CC=C4C6CC(C)(C)CCC6(C(=O)OC6OC(CO)C(O)C(O)C6O)CCC45C)C3(C)CO)C(O)C(O)C2O)C(O)C(O)C1O (centres undefined) | inactive |
| CC1=CC2/C=C(\C)CC[C@@H](O)[C@@H](O)[C@@H]3O[C@@H]3C(=O)[C@]23C(=O)N[C@@H](CC(C)C)[C@@H]3[C@@H]1C (some centres undefined) | inactive |
| C=CCC1=C[C@]2(OC)[C@H](C)[C@@H](c3ccc(O)c(OC)c3)O[C@]2(OC)CC1=O | inactive |
| Cc1cc(N2CCN([C@@H]3CN[C@H](C(=O)N4CCSC4)C3)CC2)n(-c2ccccc2)n1 | inactive |
| CC/C=C/CC1=C(CCCCC(CCC(=O)O)OC(C)=O)CCC1=O (centres undefined) | inactive |
| CC(=O)O[C@H]1[C@@H](O)[C@H](O[C@H]2[C@@H]3C=CO[C@@H](O[C@H]4O[C@@H](CO)[C@H](O)[C@@H](O)[C@@H]4O)[C@@H]3[C@@]3(CO)O[C@@H]23)O[C@@H](C)[C@@H]1OC(=O)/C=C/c1ccccc1 | inactive |
| CC#CC(=O)N1CCC[C@H]1c1nc(-c2ccc(C(=O)Nc3ccccn3)cc2)c2c(N)nccn12 | inactive |
| C=C1C[C@]23C[C@H]1CC[C@H]2[C@@]1(C)CCC[C@@]2(C)C(=O)O[C@@H]([C@@H]3O)[C@@H]12 | inactive |
| C=C1C(OC2OCC(O)C(O)C2O)CC2C(C)(C)C(O)CCC2(C)C1CC/C(C)=C\CO (centres undefined) | inactive |
| CC(C)C(NC(=O)c1ccc2ccccc2n1)C(=O)NC(CC(=O)O)C(=O)COc1c(F)cccc1F (centres undefined) | inactive |
| C=C1C(=O)O[C@H]2C1[C@H](OC(=O)/C(=C/CO)COC(=O)/C(C)=C/CO)CC(=C)[C@@H]1CC(=O)[C@@H](C)[C@@H]12 (some centres undefined) | inactive |
| Cn1c2ccc(F)cc2c2c(C(=O)N3CCCC3)cn(-c3ccccc3)c(=O)c21 | inactive |
| CC(=O)OC1C(=O)C2(C)C(O)CC3OCC3(OC(C)=O)C2C(OC(=O)c2ccccc2)C2(O)CC(OC(=O)C(O)C(NC(=O)c3ccccc3)c3ccccc3)C(C)=C1C2(C)C (centres undefined) | inactive |
| C(#Cc1nc2ncccc2nc1OCCN1CCCC1)c1ccccc1 | inactive |
